Experimental findings from PubChem BioAssay (NCATS) are described below.

Experiment [1] can be described thus: AP1 Signaling Pathway (AID 357; active means well fitted curve in either direction with a large enough effect, not every such curve was filed as active;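 further: ME-180 reporter cells stimulated with EGF at its EC50 level; on the % scale 0 is the no-effect control and ±100 the full control effect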). The method in brief: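 First, ME-180 AP-1-bla cells were cultured overnight at 37 °C in low-serum Opti-MEM. Next, titrated compounds with EC50 EGF were incubated 5 hours. Finally, CCF4 was added for 2.5 hours and the 460/530 nm ratio recorded.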
Experiment [2] is described as follows: Stat Signaling Pathway (AID 446; active means well fitted curve in either direction with a large enough effect, not every such curve was filed as active;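 further: ME-180 cervical cancer cells given 40 pM IL-6 alongside compound; SIE-controlled beta-lactamase reporter measured as 460/530 nm FRET emission ratio; on the % scale 0 is the no-effect control and ±100 the full control effect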). The gist of the method: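 Overnight-plated ME-180 cells bearing a STAT Inducible Element beta-lactamase reporter; 5 h co-exposure to compound and 40 pM IL-6; values normalized to 300 pM IL-6 and 125 nM JAK inhibitor controls.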
Experiment [3] has as its target Glucocorticoid receptor (Homo sapiens) (UniProt P04150). In words: GR-GFP Redistribution (AID 450;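 active means compounds whose dose series gives a full or clear partial fitted curve of increased nuclear translocation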; further: potency means the concentration at half of the fitted maximal effect). Conditions: U2OS GR-GFP nuclear translocation, laser cytometry, 2 h.
Experiment [4] has the same target. Description: GR-EFC Redistribution (AID 451; calls by dose curve; further: potency means the concentration at half of the fitted maximal effect). The following applies: CHO-K1 GR-EFC translocation, beta-gal luminescence, 2 h. The gist of the method: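 CHO-K1 cells expressing nuclear EA and GR-ED fragments of b-gal; compounds titrated up to 46 uM final, 2 h at 37 C. GR nuclear translocation read as complemented b-gal luminescence after 1 h RT detection.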
For experiment [5], the target named is Mitogen-activated protein kinase 10 (Mus musculus) (UniProt Q61831). In words: JNK3 AlphaScreen Assay (AID 530; active means well fitted curve in either direction with a large enough effect, not every such curve was filed as active;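 further: kinase came from lysate of stimulated human HepG2 cells; signal reports phosphorylation of biotinylated GST-cJun 1-79 at Ser73 with 10 µM ATP; on the % scale 0 is the no-effect control and ±100 the full control effect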). The gist of the method:
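HepG2 lysate (IL-1b/TNFa pre-activated) + biotin-GST-cJun 1-79 + anti-pSer73 cJun; cpd titration, 15 min RT; ATP 10 uM start; Tris pH 7.6, MgCl2, DTT, vanadate; beads in EDTA buffer; AlphaScreen.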

For experiment [6], the target named is 3',5'-cyclic-AMP phosphodiesterase 4B (Homo sapiens) (UniProt Q07343). Description: qHTS Assay for Inhibitors of PDE-IV (AID 607; active means well fitted activation curve with a large enough effect in the main read-out, with a control signal flat, not every such curve was filed as active; further: % of control where 0% means no effect). The method in brief: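 Live HEK293 cells with a modified cyclic nucleotide-gated (CNG) channel report intracellular cAMP via membrane-potential dye fluorescence (ex 535/em 590 nm). Endogenous PDE-IV was targeted. Compounds were tested at up to 22.9 uM final; RO 20-1724 100 uM served as control.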
3',5'-cyclic-AMP phosphodiesterase 4B (Homo sapiens), sequence (Q07343 whole entry, looked up): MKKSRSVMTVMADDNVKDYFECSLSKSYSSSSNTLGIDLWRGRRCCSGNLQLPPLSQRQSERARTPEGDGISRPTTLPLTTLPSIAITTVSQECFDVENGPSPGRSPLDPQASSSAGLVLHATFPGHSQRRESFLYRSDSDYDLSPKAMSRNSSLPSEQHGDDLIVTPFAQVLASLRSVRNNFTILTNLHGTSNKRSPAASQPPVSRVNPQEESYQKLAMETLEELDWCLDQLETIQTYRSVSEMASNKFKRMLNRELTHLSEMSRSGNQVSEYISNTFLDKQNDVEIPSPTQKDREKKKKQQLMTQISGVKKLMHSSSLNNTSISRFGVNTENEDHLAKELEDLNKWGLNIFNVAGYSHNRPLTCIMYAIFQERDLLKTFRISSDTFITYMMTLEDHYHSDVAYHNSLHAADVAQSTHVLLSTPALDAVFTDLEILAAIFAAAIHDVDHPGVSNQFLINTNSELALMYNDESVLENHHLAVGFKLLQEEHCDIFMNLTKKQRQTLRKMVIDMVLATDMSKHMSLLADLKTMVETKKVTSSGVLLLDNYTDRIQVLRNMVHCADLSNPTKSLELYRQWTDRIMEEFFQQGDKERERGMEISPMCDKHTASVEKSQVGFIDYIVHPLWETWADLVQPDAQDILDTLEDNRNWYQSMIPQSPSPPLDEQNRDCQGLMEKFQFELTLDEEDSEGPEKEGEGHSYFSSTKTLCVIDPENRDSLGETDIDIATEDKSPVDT

A short description of experiment [7]: qHTS Assay for Lipid Storage Modulators (AID 1519; calls by dose curve). The following applies: Drosophila S3 cells, BODIPY lipid droplet/cell ratio, laser cytometry, cells loaded with oleic acid; for activity change, negative = inhibition: at 25.7 µM (top of the series). The gist of the method: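 Cells seeded at 5,000 per well were treated with compounds over a concentration series and loaded with oleic acid (400 uM, as added). Lipid droplet fluorescence (488 nm excitation, 500-530 nm channel) was read by laser-scanning cytometry and normalized to 20 uM Triacsin C.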

Experiment [8] concerns the target Ubiquitin carboxyl-terminal hydrolase 1 (Homo sapiens) (UniProt O94782). In words: Inhibitors of USP1/UAF1: Pilot qHTS (AID 504865).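 Further: rhodamine fluorescence freed from ubiquitin-rhodamine substrate followed over time; top concentration of the series differs between compounds; on the % scale 0 is the no-effect control and ±100 the full control effect; nearly all actives have a fitted effect of over 35% in size.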 The method in brief:
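1nM USP1/UAF1 + cpd, 15 min RT; start w/ Ub-Rho 150nM final; kinetic FL 480/540 nm, 6 reads q60 s. Buffer 50mM HEPES pH 7.8, 0.5mM EDTA, 1mM TCEP, 0.01% Tween-20, 0.1 mg/ml BSA.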
On the technique in general: qHTS replaces the single test concentration by a dilution series.

Experiment [9] deals with Luciferin 4-monooxygenase (Photinus pyralis) (UniProt P08659). In words: Biochemical firefly luciferase enzyme assay for NPC (AID 624030).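 Further: purified P. pyralis luciferase at 10 nM with luciferin and ATP substrate; 0% = DMSO and -100% = full luciferase inhibition by PTC124 control; nearly all actives have a fitted effect of over 70% in size.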 The gist of the method: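 Purified P. pyralis luciferase at 10 nM in 50 mM Tris Acetate (final), luminescence read within 5 minutes of enzyme addition to compounds. Activity normalised to PTC124 versus DMSO; concentration-response curves classed by r2, magnitude and activity.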
Luciferin 4-monooxygenase (Photinus pyralis), sequence (P08659 whole entry, looked up): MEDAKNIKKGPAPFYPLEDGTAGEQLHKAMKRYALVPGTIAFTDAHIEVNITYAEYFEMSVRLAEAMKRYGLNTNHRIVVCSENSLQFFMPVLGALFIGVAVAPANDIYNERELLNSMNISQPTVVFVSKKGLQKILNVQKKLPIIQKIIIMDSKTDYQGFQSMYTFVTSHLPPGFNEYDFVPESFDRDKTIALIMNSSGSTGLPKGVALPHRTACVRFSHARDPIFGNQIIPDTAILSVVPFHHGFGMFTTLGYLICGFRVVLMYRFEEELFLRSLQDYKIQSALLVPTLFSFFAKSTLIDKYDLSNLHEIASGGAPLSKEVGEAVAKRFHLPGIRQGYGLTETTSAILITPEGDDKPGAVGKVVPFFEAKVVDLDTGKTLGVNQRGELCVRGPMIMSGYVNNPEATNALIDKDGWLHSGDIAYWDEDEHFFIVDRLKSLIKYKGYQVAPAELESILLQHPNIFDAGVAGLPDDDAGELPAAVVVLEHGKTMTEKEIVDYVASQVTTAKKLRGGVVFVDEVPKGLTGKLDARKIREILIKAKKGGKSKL

The nature of experiment [10]: NFAT Signaling Pathway (AID 444; active means well fitted curve in either direction with a large enough effect, not every such curve was filed as active;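 further: carbachol stimulus at about its EC50 of 1 µM final; on the % scale 0 is the no-effect control and ±100 the full control effect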). Conditions: Jurkat NFAT-bla M1, carbachol, beta-lactamase ratio, 5 h; at 17.2 µM (top of the series) unless noted. The method in brief:
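Jurkat cells with NFAT-driven β-lactamase reporter and co-expressed M1 receptor, stimulated with carbachol (final 1 uM, ~EC50), compound titration, 5 h at 37 °C. CCF4 loaded 1 h at RT; 460/530 nm ratio gave %activity and AC50.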

The target in experiment [11] is ATP-dependent 6-phosphofructokinase (Trypanosoma brucei brucei) (UniProt O15648). Description: qHTS Assay to Find Inhibitors of T. brucei phosphofructokinase: hit validation (AID 492961). The gist of the method:
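Compounds titrated; %activity normalized to 0x and 1x enzyme controls, curve-fitted. Readout: ADP-Glo luminescence after 45 min room-temperature reaction of 1.25 nM PFK, 0.1 mM ATP, 0.5 mM F6P, pH 8.0.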

Experiment [12] can be described thus: qHTS profiling for inhibitors of Plasmodium falciparum proliferation (AID 504749).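 Further: 0% = DMSO vehicle and full inhibition = artemisinin control; nearly all actives have a fitted effect of over 60% in size.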 Conditions: P. falciparum in erythrocytes, SYBR Green DNA, 72 h, at 12.8 µM (top of the series). The method in brief: (§1)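 SYBR Green fluorescence (ex 485 nm, em 535 nm) reports parasite DNA after 72 h compound exposure of infected red cells at 0.3% parasitemia, 2.5% hematocrit; signal normalized to 0.29 uM artemisinin and vehicle wells.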

Another experiment relates to C2A. The description is as above. Conditions: P. falciparum in erythrocytes, SYBR Green DNA, 72 h; series mostly up to 12.8 µM. The method in brief:
as §1

A further experiment deals with CP217. The experiment is described as above. Conditions: P. falciparum in erythrocytes, SYBR Green DNA, 72 h; series mostly up to 12.8 µM. The method in brief: as §1
The subject of the next experiment is CP238. The experiment is described as above. Conditions: P. falciparum in erythrocytes, SYBR Green DNA, 72 h; series mostly up to 12.8 µM. The method in brief: as §1
The subject of the next experiment is CP250. The description is as above. Conditions: P. falciparum in erythrocytes, SYBR Green DNA, 72 h; series mostly up to 12.8 µM. The method in brief:
as §1

The test system of the next experiment is CP252. Described as above. The following applies: P. falciparum in erythrocytes, SYBR Green DNA, 72 h; series mostly up to 12.8 µM. The gist of the method: as §1
For the next experiment, the system named is FAB9. Described as above. The following applies: P. falciparum in erythrocytes, SYBR Green DNA, 72 h; series mostly up to 12.8 µM. The method in brief:
as §1

The subject of the next experiment is HB3. The description is as above. The following applies: P. falciparum in erythrocytes, SYBR Green DNA, 72 h; series mostly up to 12.8 µM. The gist of the method: as §1
A further experiment deals with SC27B. The description is as above. Conditions: P. falciparum in erythrocytes, SYBR Green DNA, 72 h; series mostly up to 12.8 µM. The gist of the method: as §1
The mark [13] stands for this setting: measured here: cell count channel max response.
Where [14] appears, read: measured here: lipid channel max response.

SMILES strings stand for the structures. Records with an inconclusive call do not appear. The source made the active and inactive calls. Unless noted, the call rests on the fitted dose curve; in most records, active means well fitted curve in the direction sought with a large enough effect; inconclusive means small, poorly fitted or top-dose-only effect, or another doubt; inactive means no such curve, though single readings can be large; an effect the other way counts as inactive or inconclusive.

ATP-dependent 6-phosphofructokinase (Trypanosoma brucei brucei), sequence (O15648 whole entry, looked up): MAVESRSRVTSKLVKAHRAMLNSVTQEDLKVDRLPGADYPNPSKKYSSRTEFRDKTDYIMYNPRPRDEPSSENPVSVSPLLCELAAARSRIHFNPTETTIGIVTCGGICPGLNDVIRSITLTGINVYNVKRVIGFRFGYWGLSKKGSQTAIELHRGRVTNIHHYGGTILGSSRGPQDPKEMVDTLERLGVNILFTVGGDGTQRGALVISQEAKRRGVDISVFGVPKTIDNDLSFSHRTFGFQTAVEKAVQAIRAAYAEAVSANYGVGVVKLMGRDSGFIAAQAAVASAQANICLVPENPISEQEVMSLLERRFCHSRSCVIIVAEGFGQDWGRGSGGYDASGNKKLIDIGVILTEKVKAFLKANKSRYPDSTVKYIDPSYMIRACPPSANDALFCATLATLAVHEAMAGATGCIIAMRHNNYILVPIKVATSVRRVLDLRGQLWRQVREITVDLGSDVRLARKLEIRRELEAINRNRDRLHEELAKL
Glucocorticoid receptor (Homo sapiens), sequence (P04150 whole entry, looked up, the tested form may be a part): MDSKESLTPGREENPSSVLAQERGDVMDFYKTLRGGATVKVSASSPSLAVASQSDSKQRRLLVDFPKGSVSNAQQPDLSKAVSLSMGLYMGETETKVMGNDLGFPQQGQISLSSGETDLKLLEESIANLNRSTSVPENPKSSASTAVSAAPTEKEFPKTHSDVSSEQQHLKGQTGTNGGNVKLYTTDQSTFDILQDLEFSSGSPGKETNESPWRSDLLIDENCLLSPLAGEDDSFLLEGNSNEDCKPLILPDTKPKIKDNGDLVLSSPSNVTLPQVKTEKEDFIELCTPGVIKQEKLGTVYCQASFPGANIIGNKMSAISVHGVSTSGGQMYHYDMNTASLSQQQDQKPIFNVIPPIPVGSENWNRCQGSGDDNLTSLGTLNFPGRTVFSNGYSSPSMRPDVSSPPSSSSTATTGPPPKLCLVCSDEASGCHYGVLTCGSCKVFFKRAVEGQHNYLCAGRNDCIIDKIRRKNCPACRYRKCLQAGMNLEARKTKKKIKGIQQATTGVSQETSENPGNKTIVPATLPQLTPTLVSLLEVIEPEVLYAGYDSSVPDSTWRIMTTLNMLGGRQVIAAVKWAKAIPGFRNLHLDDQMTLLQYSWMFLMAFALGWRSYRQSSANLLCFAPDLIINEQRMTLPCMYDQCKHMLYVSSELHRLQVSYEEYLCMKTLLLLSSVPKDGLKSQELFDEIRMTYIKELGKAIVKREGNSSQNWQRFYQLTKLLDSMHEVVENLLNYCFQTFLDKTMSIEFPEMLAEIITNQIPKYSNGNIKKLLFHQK
Ubiquitin carboxyl-terminal hydrolase 1 (Homo sapiens), sequence (O94782 whole entry, looked up): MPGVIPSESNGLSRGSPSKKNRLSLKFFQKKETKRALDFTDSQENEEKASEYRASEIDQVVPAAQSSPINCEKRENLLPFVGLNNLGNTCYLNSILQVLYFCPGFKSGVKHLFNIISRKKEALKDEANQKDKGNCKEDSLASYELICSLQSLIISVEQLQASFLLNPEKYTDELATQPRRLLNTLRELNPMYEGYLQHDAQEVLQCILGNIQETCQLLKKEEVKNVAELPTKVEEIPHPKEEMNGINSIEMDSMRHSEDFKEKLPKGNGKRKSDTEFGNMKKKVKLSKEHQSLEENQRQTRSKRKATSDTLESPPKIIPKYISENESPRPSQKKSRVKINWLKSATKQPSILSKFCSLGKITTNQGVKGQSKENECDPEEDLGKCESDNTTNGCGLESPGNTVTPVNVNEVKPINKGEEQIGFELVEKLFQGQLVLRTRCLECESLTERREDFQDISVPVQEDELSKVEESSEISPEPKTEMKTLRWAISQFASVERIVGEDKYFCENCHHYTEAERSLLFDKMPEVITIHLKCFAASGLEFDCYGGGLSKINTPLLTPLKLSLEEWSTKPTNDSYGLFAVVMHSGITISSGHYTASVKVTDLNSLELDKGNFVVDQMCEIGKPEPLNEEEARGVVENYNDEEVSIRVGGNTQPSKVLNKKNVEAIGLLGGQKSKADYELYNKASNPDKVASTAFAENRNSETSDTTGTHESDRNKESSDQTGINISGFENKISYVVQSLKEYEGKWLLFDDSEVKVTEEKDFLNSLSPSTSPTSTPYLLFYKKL

On to `O=C(O)[C@@H](O)[C@@H](O)[C@@H](O[C@H]1O[C@@H](CO)[C@@H](O)[C@@H](O)[C@@H]1O)[C@@H](O)CO`, for which the outcome in experiment [1], in [2] and in [6] was inactive. The Potency in experiment [3] and in [4] was > 20.6 µM (inactive) in each case. Moreover, the Potency result in experiment [5], in [8] and in [9] was “inactive” each time. In addition, the activity change, negative = inhibition in experiment [7] is -0.529% (inactive). Besides, the results for the max response in [7] (setting [13]) and in experiment [7] (setting [14]) were 12.1% and 10.3%, respectively.

With `Cc1ncc([N+](=O)[O-])n1C[C@H](O)CCl`, the call in [1], in experiment [2] and in experiment [11] was inactive. Also, the activity change, negative = inhibition is -7.59% (inactive) in [10] and -1.27% (inactive) in experiment [7]. The Potency in experiment [3] and in [4] was > 20.6 µM (inactive) in each case. Also, the Potency entry (in [5]; in [8]; in experiment [9]; in the experiment with C2A; with CP217; in the experiment on CP238) was “inactive” each time. Moreover, the Potency entry in the experiment on CP250, in the experiment with CP252, with FAB9, in the experiment with HB3 and in the experiment on SC27B was “inactive” each time. Also, the max response is 8.08% in experiment [7] (setting [13]) and 6.22% in experiment [7] (setting [14]). Moreover, the activity, negative = inhibition in experiment [12] (parasite line A) was 1% (inactive); in experiment [12] (parasite line B) it was 10.5% (inactive).

Take `Cc1ccccc1OC[C@H](O)CO`: the outcome in experiment [1] and in experiment [2] was inactive. The activity change, negative = inhibition in experiment [10] is 11.2% (inactive); in experiment [7], -0.676% (inactive). The Potency in [3] and in experiment [4] was > 20.6 µM (inactive) in each case. Moreover, the Potency result in experiment [5] and in experiment [8] was “inactive” each time. Moreover, the max response in [7] (setting [13]) is -3.4%; in [7] (setting [14]) it was -5.46%.

For `CO[C@@H]1C[C@H](O[C@H]2[C@@H](C)[C@H](O[C@@H]3O[C@@H](C)C[C@@H](N(C)C)[C@@H]3OC(C)=O)[C@H](C)C[C@]3(CO3)C(=O)[C@H](C)[C@H](OC(C)=O)[C@H](C)[C@H](C)OC(=O)[C@@H]2C)O[C@H](C)[C@@H]1OC(C)=O`, the outcome in experiment [1], in experiment [2], in experiment [6] and in [11] was inactive. The activity change, negative = inhibition is 11.7% (inactive) in experiment [10] and -1.3% (inactive) in experiment [7]. The Potency result (in experiment [5]; in experiment [8]; in experiment [9]; in the experiment with C2A; in the experiment with CP217; in the experiment with CP238) was “inactive” throughout. Moreover, the Potency result in the experiment with CP250, in the experiment with CP252, with FAB9, with HB3 and in the experiment with SC27B was “inactive” in each case. The max response in [7] (setting [13]) is -6.43%; in experiment [7] (setting [14]) it was -9.02%. The activity, negative = inhibition in experiment [12] (parasite line A) is -21.7% (inactive); in experiment [12] (parasite line B), -14.9% (inactive).

For the compound `COc1ccccc1OC[C@H](O)CO`, the outcome in [1], in [2], in experiment [6] and in experiment [11] was inactive. In addition, the figures for the activity change, negative = inhibition in [10] and in experiment [7] were -3.75% (inactive) and -4.43% (inactive), respectively. Besides, the Potency entry (in [5]; in experiment [8]; in experiment [9]; with C2A; in the experiment on CP217; with CP238) was “inactive” in each case. The Potency result in the experiment with CP250, in the experiment with CP252, in the experiment with FAB9, in the experiment on HB3 and in the experiment with SC27B was “inactive” each time. The max response was -24.7% in experiment [7] (setting [13]) and -36% in [7] (setting [14]). The activity, negative = inhibition in experiment [12] (parasite line A) was 5.68% (inactive); in experiment [12] (parasite line B), 4.87% (inactive).

Take `CC[C@H](CC[C@H](C)[C@@H]1CC[C@@H]2[C@H]3CC=C4C[C@@H](O)CC[C@]4(C)[C@H]3CC[C@]21C)C(C)C`: the compound was classed as inactive in [1], in experiment [2] and in experiment [6]. Besides, the activity change, negative = inhibition in [10] is -3.85% (inactive); in experiment [7], 2.08% (inactive). In addition, the Potency in [3] and in experiment [4] was > 20.6 µM (inactive) in each case. Moreover, the Potency entry in [5] and in experiment [8] was “inactive” throughout. Besides, the max response in experiment [7] (setting [13]) was -14.8%; in experiment [7] (setting [14]), -14.7%.
